Source: PubChem BioAssay
Potency and affinity values are given separately. Results filed as inconclusive are left out. Where a call stands in place of a potency, no number is given. Active and inactive are the calls of the source.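 How the source made its calls, unless noted: active means fitted half-maximal concentration for viability loss no higher than twice the top valid dose, in every repeat run; inconclusive means repeat runs disagree, flat partial loss, or poor curve fit; inactive means the rest.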

Assay: RMG-1 ovarian cancer cell viability loss – cherry-pick, dose response (AID 687029;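 active means signal drop whose fitted half-maximal concentration is at most twice the top valid dose, in every test run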;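 further: cells exposed to compound for 96 hours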)
Conditions: RMG-1 viability, CellTiterGlo ATP luminescence, 96 h; series mostly up to 35 µM

Question: Which outcome does the source give for CO[C@H]1CN(C)C(=O)c2cc(NC(=O)c3nc4ccccc4s3)ccc2OC[C@H](C)N(Cc2cccnc2)C[C@H]1C here?
Answer: The outcome was “inactive”.

Question: Which outcome does the source give for C[C@H](CO)N1C[C@H](C)[C@H](CN(C)S(=O)(=O)c2cccs2)OCCCC[C@H](C)Oc2ccc(NC(=O)NC3CCCCC3)cc2C1=O here?
Answer: The outcome was “inactive”.

Question: Which outcome does the source give for C[C@H](CO)N1C[C@H](C)[C@H](CN(C)C(=O)NC2CCCCC2)Oc2cc(C#Cc3cccc(F)c3)ccc2S1(=O)=O here?
Answer: Its outcome is “inactive”.

Assay: IOSE-T80 viability loss, PAX8-independent line – cell-based, cherry-pick, selectivity assay for PAX8 inhibitor project, dose response (AID 687032);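 further: cells exposed to compound for 96 h before reading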
Conditions: CellTiterGlo ATP luminescence, 96 h; series mostly up to 35 µM

Question: With Cc1ccc(S(=O)(=O)N(C)C[C@@H]2Oc3cc(C#Cc4ccncc4)ccc3S(=O)(=O)N([C@@H](C)CO)C[C@H]2C)cc1 as the compound, how does the outcome read?
Answer: Its outcome is “inactive”.

Question: With C[C@H]1CN([C@@H](C)CO)C(=O)c2cccc(NC(=O)Nc3ccc(F)cc3)c2O[C@H]1CN(C)C(=O)Nc1ccc(C(F)(F)F)cc1 as the compound, how does the outcome read?
Answer: Its outcome is “inactive”.

Question: Which outcome does the source give for COc1ccc(-c2ccc3c(c2)[C@@H]2[C@@H](CCN2C(=O)C2CCCC2)[C@H](CO)N3C)cc1 here?
Answer: Its outcome is “inactive”.

Question: For C[C@@H]1CCCCO[C@H](CN(C)Cc2ccc(Cl)c(Cl)c2)[C@H](C)CN([C@@H](C)CO)C(=O)c2cc(NC(=O)Nc3ccc(F)cc3)ccc2O1, which outcome is on record?
Answer: The outcome was “inactive”.

Question: Which outcome does the source give for COc1ccccc1-c1ccc2c(c1)O[C@H](CN(C)Cc1ccc3c(c1)OCO3)[C@H](C)CN([C@@H](C)CO)S2(=O)=O here?
Answer: The outcome was “inactive”.

Question: Which outcome does the source give for Cc1ccc(S(=O)(=O)N(C)C[C@@H]2Oc3c(NC(=O)c4ccc(-c5nccs5)cc4)cccc3C(=O)N([C@@H](C)CO)C[C@@H]2C)cc1 here?
Answer: The outcome was “inactive”.

Question: With CCCN1[C@H](C(=O)N2CCOCC2)[C@@H](CO)[C@@H]2Cn3c(ccc(/C=C/c4ccccc4)c3=O)[C@@H]21 as the compound, how does the outcome read?
Answer: The outcome was “inactive”.

Question: Which outcome does the source give for C[C@@H]1CCCCO[C@@H](CN(C)Cc2ccc(C(F)(F)F)cc2)[C@H](C)CN([C@@H](C)CO)C(=O)c2cc(NS(=O)(=O)c3ccccc3)ccc2O1 here?
Answer: The outcome was “inactive”.

Question: Which outcome does the source give for O=C(C[C@H]1C[C@@H]2c3cc(NC(=O)Nc4ccc(C(F)(F)F)cc4)ccc3O[C@@H]2[C@@H](CO)O1)NCCc1ccccc1 here?
Answer: Its outcome is “inactive”.

Question: With C[C@@H]1CN([C@@H](C)CO)C(=O)c2cc(NC(=O)c3ccccc3)ccc2O[C@@H](C)CCCCO[C@H]1CN(C)Cc1ccc(C(F)(F)F)cc1 as the compound, how does the outcome read?
Answer: Its outcome is “inactive”.

Question: With CC(C)CC#Cc1ccc2c(c1)O[C@H](CN(C)S(=O)(=O)c1ccc(F)cc1)[C@H](C)CN([C@@H](C)CO)S2(=O)=O as the compound, how does the outcome read?
Answer: The outcome was “inactive”.

Question: With C[C@@H]1CN([C@H](C)CO)C(=O)c2cc(NS(=O)(=O)c3ccc(F)cc3)ccc2O[C@@H]1CN(C)Cc1ccc(C(F)(F)F)cc1 as the compound, how does the outcome read?
Answer: Its outcome is “inactive”.

Question: Which outcome does the source give for O=C(Nc1cccc(F)c1)N1CCCCN2[C@@H](CO)[C@@H](c3ccc(-c4ccncc4)cc3)[C@@H]2C1 here?
Answer: The outcome was “inactive”.

Question: For C[C@@H]1CCCCO[C@H](CN(C)C(=O)c2ccccc2)[C@@H](C)CN([C@@H](C)CO)C(=O)c2cc(NC(=O)Nc3ccc(C(F)(F)F)cc3)ccc2O1, which outcome is on record?
Answer: The outcome was “inactive”.

Question: With COc1ccc(S(=O)(=O)N2CCCCN3[C@H](C2)[C@H](c2ccc(C#CC(C)C)cc2)[C@@H]3CO)cc1 as the compound, how does the outcome read?
Answer: The outcome was “inactive”.

Question: For C[C@H](CO)N1C[C@H](C)[C@H](CN(C)Cc2ccc3c(c2)OCO3)OCCCC[C@H](C)Oc2ccc(NS(=O)(=O)c3ccc(Cl)cc3)cc2C1=O, which outcome is on record?
Answer: Its outcome is “inactive”.

Question: With C[C@@H]1CCCCO[C@H](CN(C)C(=O)Cc2ccccc2)[C@H](C)CN([C@@H](C)CO)C(=O)c2cc(NC(=O)Nc3ccc(C(F)(F)F)cc3)ccc2O1 as the compound, how does the outcome read?
Answer: Its outcome is “inactive”.

Question: Which outcome does the source give for COc1ccc(S(=O)(=O)Nc2ccc3c(c2)C(=O)N([C@H](C)CO)C[C@@H](C)[C@H](CN(C)S(=O)(=O)c2ccc(F)cc2)OCCCC[C@H](C)O3)cc1 here?
Answer: Its outcome is “inactive”.

Question: For C[C@H](O)C#Cc1ccc2c(c1)O[C@@H](CN(C)Cc1ccc(-c3ccccc3)cc1)[C@@H](C)CN([C@@H](C)CO)S2(=O)=O, which outcome is on record?
Answer: The outcome was “inactive”.

Question: With C[C@@H]1CN([C@H](C)CO)C(=O)c2cc(NC(=O)Nc3ccc(C(F)(F)F)cc3)ccc2O[C@@H](C)CCCCO[C@H]1CN(C)C(=O)Nc1ccc(F)cc1 as the compound, how does the outcome read?
Answer: The outcome was “inactive”.

Question: For C[C@H]1CN([C@@H](C)CO)C(=O)c2ccccc2-c2ccccc2CO[C@H]1CN(C)S(=O)(=O)c1ccc(C(F)(F)F)cc1, which outcome is on record?
Answer: Its outcome is “inactive”.

Question: With C[C@@H]1CN([C@@H](C)CO)C(=O)Cc2cc(NC(=O)Nc3ccc(F)cc3)ccc2O[C@H]1CN(C)Cc1ccc(Cl)c(Cl)c1 as the compound, how does the outcome read?
Answer: The outcome was “inactive”.

Question: Which outcome does the source give for C[C@@H]1CN([C@@H](C)CO)S(=O)(=O)c2ccc(C#C[C@@H](C)O)cc2O[C@@H]1CN(C)Cc1ccc(-c2ccccc2)cc1 here?
Answer: Its outcome is “inactive”.
